Inconclusive results are not listed. The source made the active and inactive calls. Unless noted, calls come from the whole dose curve; as a rule, active = well fitted curve in either direction with a large enough effect (not every such curve was filed as active); inconclusive = small, poorly fitted or top-dose-only effect, or another doubt; inactive = flat fitted curve, though single readings scatter.
Experiments:
[1] = target: Lysosomal acid glucosylceramidase (Homo sapiens) (UniProt P04062); assay: Glucocerebrosidase-p2 (AID 348; in the data active = potency below about 10 µM; note: potency is the fitted concentration of half-maximal effect); conditions: purified GBA, blue fluorogenic substrate, 40 min
Method in brief: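 Compounds titrated from 0.6 nM upwards against 0.2 nM enzyme in pH 5.9 citric acid/KH2PO4, taurocholate, tween-20; blue fluorogenic substrate 80 uM, 40 min room temperature, stopped and read Ex 365/Em 440 for AC50.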

[2] = AP1 Signaling Pathway (AID 357); conditions: ME-180 AP-1-bla reporter, EGF-induced, beta-lactamase ratio, 5 h; at 7.69 µM (top of the series) unless noted;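 note: ME-180 reporter cells stimulated with EGF at its EC50 level; % is set by controls: 0 for no effect and ±100 for the full control effect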
Method in brief: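 Modulation of EGF-driven AP-1 transcription was assessed with a beta-lactamase reporter in ME-180 cells. Compound and EC50 EGF were co-incubated 5 hours at 37 °C before 2.5-hour CCF4 loading at room temperature and dual-emission reading.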

[3] = target: Cytochrome P450 1A2 (Homo sapiens) (UniProt P05177); assay: p450-cyp1a2 (AID 410; calls by dose curve; note: potency is the fitted concentration of half-maximal effect;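 for activity change, negative = inhibition: -100% = full effect of reference inhibitor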); conditions: recombinant CYP1A2, luciferin-ME demethylation, luminescence; series mostly up to 57 µM
Method in brief: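 Inhibition was calculated relative to 57 uM furafylline (full inhibition). The reaction used human CYP1A2 at 20nM with Luciferin-ME at its Km, 100uM, driven by an NADPH-regenerating system for 60 min at room temperature.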

[4] = NFAT Signaling Pathway (AID 444); conditions: Jurkat NFAT-bla M1, carbachol, beta-lactamase ratio, 5 h; at 7.69 µM (top of the series) unless noted;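 note: carbachol stimulus at about its EC50 of 1 µM final; % is set by controls: 0 for no effect and ±100 for the full control effect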
Method in brief: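 Jurkat cells with NFAT-driven β-lactamase reporter and co-expressed M1 receptor, stimulated with carbachol (final 1 uM, ~EC50), compound titration, 5 h at 37 °C. CCF4 loaded 1 h at RT; 460/530 nm ratio gave %activity and AC50.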

[5] = target: Glucocorticoid receptor (Homo sapiens) (UniProt P04150); assay: GR-GFP Redistribution (AID 450;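 active = compounds whose dose series gives a full or clear partial fitted curve of increased nuclear translocation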; note: potency is the fitted concentration of half-maximal effect); conditions: U2OS GR-GFP nuclear translocation, laser cytometry, 2 h
[6] = target: Glucocorticoid receptor (Homo sapiens) (UniProt P04150); assay: GR-EFC Redistribution (AID 451; calls by dose curve; note: potency is the fitted concentration of half-maximal effect); conditions: CHO-K1 GR-EFC translocation, beta-gal luminescence, 2 h
Method in brief: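 CHO-K1 cells expressing nuclear EA and GR-ED fragments of b-gal; compounds titrated up to 46 uM final, 2 h at 37 C. GR nuclear translocation read as complemented b-gal luminescence after 1 h RT detection.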

[7] = target: Mitogen-activated protein kinase 10 (Mus musculus) (UniProt Q61831); assay: JNK3 AlphaScreen Assay (AID 530); conditions: JNK3 lysate, c-Jun phosphorylation; series mostly up to 57.1 µM;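 note: kinase came from lysate of stimulated human HepG2 cells; signal reports phosphorylation of biotinylated GST-cJun 1-79 at Ser73 with 10 µM ATP; % is set by controls: 0 for no effect and ±100 for the full control effect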
Method in brief: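 qHTS format: compounds tested as titrations against IL-1beta/TNF-alpha-activated HepG2 lysate JNK3 with biotin-GST-cJun substrate and 10 uM ATP at room temperature. Loss of anti-phospho-cJun AlphaScreen signal indicates inhibition.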

[8] = target: Cytochrome P450 2C9 (Homo sapiens) (UniProt P11712); assay: qHTS Assay for Inhibitors and Substrates of Cytochrome P450 2C9 (AID 883; active = well fitted curve in the direction sought with a large enough effect; an effect the other way counts as inactive or inconclusive; note: % is set by controls: 0 for no effect and ±100 for the full control effect; nearly all actives have a fitted effect of over 60% in size); conditions: recombinant CYP2C9, luciferin-H luminescence, 60 min; series mostly up to 57.1 µM
Method in brief: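 Signal: luciferase luminescence reporting luciferin produced by CYP2C9. Conditions: 10nM enzyme, Luciferin-H 100uM at KM, 25mM KPO4, 37C, 60 min NADPH-driven reaction. Reference: 57uM sulphaphenazole as 100% inhibition.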

[9] = target: Cytochrome P450 3A4 (Homo sapiens) (UniProt P08684); assay: qHTS Assay for Activators of Cytochrome P450 3A4 (AID 885; active = well fitted curve in the direction sought with a large enough effect; an effect the other way counts as inactive or inconclusive; note: nearly all actives have a fitted effect of over 65% in size); conditions: recombinant CYP3A4, Luciferin-PPXE luminescence, 60 min; series mostly up to 57.1 µM
Method in brief: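 Signal was normalized against complete inhibition by 57 uM ketoconazole. The reaction used 20nM CYP3A4 with 25uM Luciferin-PPXE, 10-min compound preincubation and a 60-min NADPH-supported step at RT.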

[10] = qHTS Assay for Lipid Storage Modulators (AID 1519; calls by dose curve); conditions: Drosophila S3 cells, BODIPY lipid droplet/cell ratio, laser cytometry, cells loaded with oleic acid; for activity change, negative = inhibition: at 57.5 µM (top of the series)
Method in brief: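 Cells seeded at 5,000 per well were treated with compounds over a concentration series and loaded with oleic acid (400 uM, as added). Lipid droplet fluorescence (488 nm excitation, 500-530 nm channel) was read by laser-scanning cytometry and normalized to 20 uM Triacsin C.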

[11] = Primary qHTS for small molecule stabilizers of the endoplasmic reticulum resident proteome: Secreted ER Calcium Modulated Protein (SERCaMP) assay (AID 1508630; active = well fitted curve in the direction sought with a large enough effect; an effect the other way counts as inactive or inconclusive; note: % is set by controls: 0 for no effect and ±100 for the full control effect); conditions: SH-SY5Y GLuc-SERCaMP (Gaussia luciferase released on ER calcium loss) secretion, thapsigargin, luminescence; series mostly up to 38.4 µM
Method in brief: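 GLuc-SERCaMP-expressing SH-SY5Y cells, pretreated 16 h with compound, are challenged with thapsigargin to empty ER calcium stores; after 4 h, coelenterazine is added directly to the medium and luminescence is imaged.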

[12] = target: 3',5'-cyclic-AMP phosphodiesterase 4B (Homo sapiens) (UniProt Q07343); assay: qHTS Assay for Inhibitors of PDE-IV (AID 607; active = well fitted activation curve with a large enough effect in the main read-out, with a control signal flat, not every such curve was filed as active; note: % of control where 0% means no effect); conditions: HEK293 ACTOne CNG channel cells, membrane potential fluorescence; series mostly up to 22.9 µM
Method in brief: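 Cell-based read-out of cAMP via a modified cyclic nucleotide-gated channel and membrane potential dye (535/590 nm) in HEK293 cells expressing PDE4 endogenously. Compounds tested up to 22.9 uM final; 100 uM RO 20-1724 reference.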

[13] = Stat Signaling Pathway (AID 446); conditions: ME-180 SIE beta-lactamase reporter, IL-6 stimulated, 5 h; at 7.69 µM (top of the series) unless noted
Method in brief: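 Reporter line: ME-180 cervical carcinoma, SIE-beta-lactamase. Treatment: compound with 40 pM IL-6, 5 hrs, 37 C, in low-serum OPTI-MEM with 10 mM HEPES pH 7.3. Detection: 460/530 nm fluorescence.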

[14] = qHTS Assay for Identification of Small Molecule Agonists for Hypoxia Response Element Signaling Pathway (AID 914; active = well fitted activation curve with a large enough effect in the signal ratio, with a control signal flat, not every such curve was filed as active; the % refers to the signal ratio; note: potency is the fitted concentration of half-maximal effect); conditions: ME-180 (cervical carcinoma) HRE-bla reporter, beta-lactamase ratio, CoCl2, 17 h; activation: stronger effect = higher value
Method in brief: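 Cells were plated overnight, pin-dosed with compound in a titration series, co-stimulated with EC50 CoCl2 and incubated 17 hours at 37 degrees Celsius. CCF4 substrate was then loaded, and AC50 values came from the 460nm/530nm ratio.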

[15] = Confirmation and Secondary Assay for Modulators of Hemoglobin Beta Chain Splicing at IVS2 654 locus (AID 910; active = well fitted curve in the direction sought with a large enough effect; an effect the other way counts as inactive or inconclusive;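 note: HeLa cells stably carrying EGFP split by mutant beta-globin IVS2-654 intron; % of control where 0% means no effect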); conditions: HeLa EGFP-654 splicing reporter, GFP fluorescence, 48 h; series mostly up to 38.3 µM
Method in brief: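 HeLa cells stably expressing EGFP interrupted by β-globin IVS2-654 intron, seeded overnight in Opti-MEM/2% FCS, then treated 2 days at 37 °C. Restored splicing read as total peak GFP intensity per well by laser scanning cytometry (488 nm excitation, 500–520 nm emission); 500 nM antisense PNA as control.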

[16] = Confirmation and Secondary Assay for Modulators of Hemoglobin Beta Chain Splicing at IVS2 705 locus (AID 930; active = well fitted curve in the direction sought with a large enough effect; an effect the other way counts as inactive or inconclusive;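 note: HeLa cells stably expressing the EGFP-705 splicing reporter; GFP fluorescence per well restored by corrected splicing of the IVS2-705 intron in EGFP; % of control where 0% means no effect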); conditions: HeLa EGFP-705 splicing reporter, GFP fluorescence, 48 h; series mostly up to 38.3 µM
Method in brief: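 Splice-correction reporter: EGFP cDNA split by beta-globin intron 2 bearing the 705 mutation, stably in HeLa. Compound incubation 2 days, 37C; fluorescent objects 5-250 µm summed per well.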

[17] = target: Ubiquitin carboxyl-terminal hydrolase 1 (Homo sapiens) (UniProt O94782); assay: Inhibitors of USP1/UAF1: Pilot qHTS (AID 504865; active = well fitted curve in the direction sought with a large enough effect; an effect the other way counts as inactive or inconclusive;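 note: rhodamine fluorescence freed from ubiquitin-rhodamine substrate followed over time; top concentration of the series differs between compounds; % is set by controls: 0 for no effect and ±100 for the full control effect; nearly all actives have a fitted effect of over 35% in size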); conditions: purified USP1/UAF1, Ub-rhodamine cleavage fluorescence; series mostly up to 54.9 µM
Method in brief: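 Deubiquitinase activity followed as kinetic rhodamine fluorescence release from 150 nM Ub-Rho. 1 nM USP1/UAF1 with compound, after 15 min room-temperature preincubation, in HEPES pH 7.8 buffer containing TCEP, EDTA, BSA and Tween-20.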

[18] = measured here: cell count channel max response
[19] = measured here: lipid channel max response

Sequence of Cytochrome P450 3A4 (Homo sapiens) (P08684 whole entry, looked up): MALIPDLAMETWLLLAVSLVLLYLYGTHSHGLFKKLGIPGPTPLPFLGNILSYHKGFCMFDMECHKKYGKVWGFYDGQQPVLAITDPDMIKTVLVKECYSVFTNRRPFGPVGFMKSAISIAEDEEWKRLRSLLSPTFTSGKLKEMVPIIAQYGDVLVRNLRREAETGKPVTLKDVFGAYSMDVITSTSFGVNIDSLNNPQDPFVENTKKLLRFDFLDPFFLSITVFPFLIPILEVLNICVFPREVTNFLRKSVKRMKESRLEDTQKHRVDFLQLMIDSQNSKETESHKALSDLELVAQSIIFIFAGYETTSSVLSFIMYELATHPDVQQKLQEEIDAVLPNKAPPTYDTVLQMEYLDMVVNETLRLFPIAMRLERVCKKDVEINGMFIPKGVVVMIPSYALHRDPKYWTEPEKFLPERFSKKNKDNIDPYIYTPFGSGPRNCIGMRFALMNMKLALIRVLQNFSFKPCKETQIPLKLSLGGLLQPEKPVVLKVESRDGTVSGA
Sequence of Glucocorticoid receptor (Homo sapiens) (P04150 whole entry, looked up, the tested form may be a part): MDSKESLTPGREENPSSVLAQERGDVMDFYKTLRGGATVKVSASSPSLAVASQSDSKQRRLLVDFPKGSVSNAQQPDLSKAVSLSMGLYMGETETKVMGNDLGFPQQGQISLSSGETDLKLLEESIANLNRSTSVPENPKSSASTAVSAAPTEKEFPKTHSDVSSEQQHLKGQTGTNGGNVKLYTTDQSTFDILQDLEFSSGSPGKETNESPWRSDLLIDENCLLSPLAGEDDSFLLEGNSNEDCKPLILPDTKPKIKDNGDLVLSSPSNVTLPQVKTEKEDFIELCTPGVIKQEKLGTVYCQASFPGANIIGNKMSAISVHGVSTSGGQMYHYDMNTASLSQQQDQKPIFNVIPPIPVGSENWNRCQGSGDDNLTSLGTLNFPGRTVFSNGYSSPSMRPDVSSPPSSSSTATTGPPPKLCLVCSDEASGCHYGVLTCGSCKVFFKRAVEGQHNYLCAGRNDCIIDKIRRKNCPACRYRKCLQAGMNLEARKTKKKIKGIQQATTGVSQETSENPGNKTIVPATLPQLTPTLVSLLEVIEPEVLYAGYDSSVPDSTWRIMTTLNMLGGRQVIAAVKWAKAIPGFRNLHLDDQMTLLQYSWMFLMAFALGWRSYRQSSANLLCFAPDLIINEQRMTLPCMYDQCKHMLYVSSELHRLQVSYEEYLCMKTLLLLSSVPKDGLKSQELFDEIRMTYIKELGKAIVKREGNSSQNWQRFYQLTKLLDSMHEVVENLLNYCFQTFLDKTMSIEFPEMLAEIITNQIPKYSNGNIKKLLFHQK
Sequence of 3',5'-cyclic-AMP phosphodiesterase 4B (Homo sapiens) (Q07343 whole entry, looked up): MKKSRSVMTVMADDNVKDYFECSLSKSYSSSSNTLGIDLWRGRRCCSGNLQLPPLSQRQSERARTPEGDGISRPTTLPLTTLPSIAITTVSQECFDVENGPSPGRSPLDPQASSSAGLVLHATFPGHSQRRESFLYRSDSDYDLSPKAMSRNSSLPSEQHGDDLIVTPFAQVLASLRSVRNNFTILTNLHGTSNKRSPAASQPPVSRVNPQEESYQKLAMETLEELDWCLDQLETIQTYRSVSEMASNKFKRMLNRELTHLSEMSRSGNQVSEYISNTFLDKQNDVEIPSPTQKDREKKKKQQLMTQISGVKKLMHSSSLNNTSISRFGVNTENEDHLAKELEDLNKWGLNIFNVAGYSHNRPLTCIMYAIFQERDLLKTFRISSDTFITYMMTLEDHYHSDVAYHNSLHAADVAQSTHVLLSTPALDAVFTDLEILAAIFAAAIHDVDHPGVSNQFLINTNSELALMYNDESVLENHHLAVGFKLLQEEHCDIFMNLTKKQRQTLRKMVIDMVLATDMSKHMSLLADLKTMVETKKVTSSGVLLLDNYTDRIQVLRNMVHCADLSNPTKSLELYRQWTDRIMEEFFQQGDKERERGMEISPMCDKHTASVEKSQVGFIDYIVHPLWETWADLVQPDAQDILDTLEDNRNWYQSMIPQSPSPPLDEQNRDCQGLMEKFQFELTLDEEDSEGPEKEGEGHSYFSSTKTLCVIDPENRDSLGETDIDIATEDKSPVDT
Sequence of Cytochrome P450 1A2 (Homo sapiens) (P05177 whole entry, looked up): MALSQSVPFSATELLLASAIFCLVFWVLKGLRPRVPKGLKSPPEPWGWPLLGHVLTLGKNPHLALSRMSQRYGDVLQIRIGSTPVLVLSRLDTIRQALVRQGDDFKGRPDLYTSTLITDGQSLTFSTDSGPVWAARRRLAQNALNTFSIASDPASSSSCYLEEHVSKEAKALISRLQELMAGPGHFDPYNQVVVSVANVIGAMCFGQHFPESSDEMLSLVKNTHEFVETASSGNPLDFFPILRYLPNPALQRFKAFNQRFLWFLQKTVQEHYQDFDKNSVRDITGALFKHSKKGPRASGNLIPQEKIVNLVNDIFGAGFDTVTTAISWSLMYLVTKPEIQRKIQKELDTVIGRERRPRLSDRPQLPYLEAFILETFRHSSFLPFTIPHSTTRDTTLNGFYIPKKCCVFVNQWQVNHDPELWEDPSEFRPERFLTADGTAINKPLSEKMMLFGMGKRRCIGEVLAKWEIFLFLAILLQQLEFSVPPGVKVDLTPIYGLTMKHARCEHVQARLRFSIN
Sequence of Lysosomal acid glucosylceramidase (Homo sapiens) (P04062 whole entry, looked up): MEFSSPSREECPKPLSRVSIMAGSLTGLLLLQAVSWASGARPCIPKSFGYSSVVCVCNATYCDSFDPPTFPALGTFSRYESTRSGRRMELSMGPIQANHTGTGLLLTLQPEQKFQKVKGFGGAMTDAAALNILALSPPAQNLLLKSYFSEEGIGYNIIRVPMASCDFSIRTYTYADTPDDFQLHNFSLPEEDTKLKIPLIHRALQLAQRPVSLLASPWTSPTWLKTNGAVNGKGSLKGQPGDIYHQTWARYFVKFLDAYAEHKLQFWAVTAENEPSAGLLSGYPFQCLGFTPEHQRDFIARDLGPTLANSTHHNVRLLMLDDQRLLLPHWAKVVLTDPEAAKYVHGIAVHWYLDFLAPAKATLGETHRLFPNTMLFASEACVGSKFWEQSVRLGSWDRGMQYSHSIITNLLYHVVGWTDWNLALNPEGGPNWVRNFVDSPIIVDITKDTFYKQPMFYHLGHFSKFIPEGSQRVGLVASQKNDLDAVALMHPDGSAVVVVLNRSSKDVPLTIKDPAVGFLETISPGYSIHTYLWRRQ
Sequence of Cytochrome P450 2C9 (Homo sapiens) (P11712 whole entry, looked up): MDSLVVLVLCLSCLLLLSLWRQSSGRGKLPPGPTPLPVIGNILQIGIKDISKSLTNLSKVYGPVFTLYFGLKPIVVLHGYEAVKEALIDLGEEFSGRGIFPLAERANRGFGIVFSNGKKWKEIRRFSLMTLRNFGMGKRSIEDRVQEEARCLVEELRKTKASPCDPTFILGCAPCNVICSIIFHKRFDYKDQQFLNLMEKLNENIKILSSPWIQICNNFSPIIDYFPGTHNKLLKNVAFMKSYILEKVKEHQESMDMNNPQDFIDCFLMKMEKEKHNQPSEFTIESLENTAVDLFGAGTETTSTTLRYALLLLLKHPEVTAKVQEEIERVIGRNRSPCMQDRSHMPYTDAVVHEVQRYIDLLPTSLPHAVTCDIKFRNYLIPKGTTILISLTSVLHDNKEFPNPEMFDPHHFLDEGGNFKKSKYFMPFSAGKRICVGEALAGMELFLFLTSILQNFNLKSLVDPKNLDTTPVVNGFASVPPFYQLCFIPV
Sequence of Ubiquitin carboxyl-terminal hydrolase 1 (Homo sapiens) (O94782 whole entry, looked up): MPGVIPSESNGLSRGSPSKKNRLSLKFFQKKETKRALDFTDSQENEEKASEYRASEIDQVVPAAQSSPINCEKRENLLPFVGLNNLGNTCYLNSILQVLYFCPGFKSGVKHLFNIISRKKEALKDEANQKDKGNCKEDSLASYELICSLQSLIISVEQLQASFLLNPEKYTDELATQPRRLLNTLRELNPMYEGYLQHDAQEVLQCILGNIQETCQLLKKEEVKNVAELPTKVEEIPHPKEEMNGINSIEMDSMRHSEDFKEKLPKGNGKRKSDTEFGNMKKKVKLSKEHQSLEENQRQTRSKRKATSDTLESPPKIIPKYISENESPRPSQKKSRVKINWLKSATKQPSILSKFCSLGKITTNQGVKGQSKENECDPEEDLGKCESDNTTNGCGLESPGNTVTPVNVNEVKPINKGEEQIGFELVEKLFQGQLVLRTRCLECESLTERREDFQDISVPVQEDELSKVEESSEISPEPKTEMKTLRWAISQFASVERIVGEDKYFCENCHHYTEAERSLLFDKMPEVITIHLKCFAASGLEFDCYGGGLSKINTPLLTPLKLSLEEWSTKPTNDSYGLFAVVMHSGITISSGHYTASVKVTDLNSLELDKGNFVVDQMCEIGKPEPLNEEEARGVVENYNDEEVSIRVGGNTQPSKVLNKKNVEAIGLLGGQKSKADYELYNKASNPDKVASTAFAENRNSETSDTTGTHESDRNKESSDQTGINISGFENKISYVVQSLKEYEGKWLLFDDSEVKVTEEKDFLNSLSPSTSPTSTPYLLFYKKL

COc1ccc(-c2nc3cnc(N4CCNCC4)nc3n(Cc3ccc(F)cc3)c2=O)cc1
15.2%: max response [10, 18]
active: activity change, negative = inhibition [2] 83.5% [activator] | activity change, negative = inhibition [4] 88% [activator]
24.4%: max response [10, 19]
inactive: Potency [1] > 11.4 µM | Potency [3] | Potency [5] > 9.22 µM | Potency [6] > 46 µM | outcome [7] | Potency [8] | Potency [9] | activity change, negative = inhibition [10] 4.56% | Potency [11]

COc1ccc(C(=O)N2CCC3(CC2)CN(C(=O)Nc2cccc(C#N)c2)C3)cc1
inactive: Potency [1] > 11.4 µM | activity change, negative = inhibition [2] -3.72% | Potency [3] | activity change, negative = inhibition [4] 16.2% | outcome [7] | Potency [12] | Potency [9] | activity change, negative = inhibition [10] 6.5% | Potency [11]
13.9%: max response [10, 18]
18.3%: max response [10, 19]

COCC(=O)N1CCC2(CC1)CN(Cc1ccc(C#N)cc1)C2
5.18%: max response [10, 19]
inactive: Potency [1] > 11.4 µM | activity change, negative = inhibition [2] 3.59% | Potency [3] | activity change, negative = inhibition [4] -16.7% | Potency [6] > 46 µM | outcome [7] | Potency [12] | activity change, negative = inhibition [10] -4.37% | Potency [11]
8.42%: max response [10, 18]

COc1ccc(NC(=O)N2CCCC3(CCN(C(=O)c4csnn4)CC3)C2)cc1
11.2%: max response [10, 18]
22.4%: max response [10, 19]
inactive: Potency [1] > 11.4 µM | activity change, negative = inhibition [2] -1.51% | Potency [3] | activity change, negative = inhibition [4] -2.25% | activity, negative = inhibition [13] -9.13% | outcome [7] | Potency [12] | Potency [9] | activity change, negative = inhibition [10] 6.81% | Potency [11]

CC(=O)N1CCC2(CCCN(c3ccccc3)C2)CC1
9.92%: max response [10, 18]
inactive: Potency [1] > 11.4 µM | activity change, negative = inhibition [2] -11.7% | Potency [3] | activity change, negative = inhibition [4] 9.86% | activity, negative = inhibition [13] -0.0216% | outcome [7] | Potency [12] | Potency [9] | activity change, negative = inhibition [10] 1.01% | Potency [11]
12.8%: max response [10, 19]

COc1ncc2nc(-c3cccs3)c(=O)n(-c3ccccc3)c2n1
inactive: Potency [1] > 11.4 µM | activity change, negative = inhibition [2] -4.36% | activity, negative = inhibition [13] 17.5% | Potency [5] > 9.22 µM | Potency [6] > 46 µM | outcome [7] | Potency [12] | activity change, negative = inhibition [10] -3.04% | Potency [11]
active: Potency [3] 2 µM | Potency [14] 3.16 µM
-0.0529%: max response [10, 18]
-2.75%: max response [10, 19]

CN(C)c1ccc(-c2nc(N(C)Cc3ccco3)c3ccccc3n2)cc1
11.3%: max response [10, 19]
active: Potency [1] 6.72 µM | Potency [3] 0.631 µM
0.88%: max response [10, 18]
inactive: activity change, negative = inhibition [2] 25.1% | activity, negative = inhibition [13] 26.1% | Potency [5] > 46 µM | Potency [6] > 46 µM | outcome [7] | Potency [12] | activity change, negative = inhibition [8] 33.8% [at 2.29 µM] | Potency [9] | outcome [15] | outcome [16] | activity change, negative = inhibition [10] 10.8% | Potency [17] | Potency [11]
